Assay results reported in PubChem BioAssay (Tox21).
Where “and” joins values, the source holds several entries; their conditions need not be identical. Equal values may be shown once. More than one record can exist for a structure, and the calls need not agree. Calls of active or inactive are those of the source. Entries that show only a call come without a potency. Unless noted, the call rests on the fitted dose curve; in most records, active means well fitted curve in the direction sought with a large enough effect in the repeat runs; inconclusive means weak or mixed curves; inactive means no such curve, though single readings can be large; an effect the other way counts as inactive or inconclusive.

Legend:
[1] = qHTS assay for identifying genotoxic compounds that show differential cytotoxicity against isogenic chicken DT40 cell lines with known DNA damage response pathways - wild type cell line (AID 743012); further: nearly all actives have a fitted effect of over 60% in size; further: potency means the concentration at half of the fitted maximal effect
Outline: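 Cells (DT40 wild type, 300/well) are treated with DMSO-dissolved compounds after a ~0.5 h pre-incubation and kept 40 h at 37 C/5% CO2. Viability is then measured by CellTiter-Glo luminescence following 30 min at room temperature.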

[2] = qHTS assay for identifying genotoxic compounds that show differential cytotoxicity against isogenic chicken DT40 cell lines with known DNA damage response pathways - Rev3 mutant cell line (AID 743014); further: nearly all actives have a fitted effect of over 55% in size; further: potency means the concentration at half of the fitted maximal effect
[3] = qHTS assay for identifying genotoxic compounds that show differential cytotoxicity against isogenic chicken DT40 cell lines with known DNA damage response pathways - Rad54/Ku70 mutant cell line (AID 743015); further: nearly all actives have a fitted effect of over 60% in size; further: potency means the concentration at half of the fitted maximal effect
[4] = qHTS assay to identify small molecule antagonists of the androgen receptor (AR) signaling pathway - cell viability counter screen (AID 743033; further: nearly all actives have a fitted effect of over 45% in size; further: potency means the concentration at half of the fitted maximal effect)
[5] = qHTS assay to identify small molecule antagonists of the androgen receptor (AR) signaling pathway using the MDA cell line - cell viability counter screen (AID 743041; further: nearly all actives have a fitted effect of over 45% in size; further: potency means the concentration at half of the fitted maximal effect)
Outline: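 Same-well cytotoxicity was assessed by CellTiter-Fluor in MDA-kb2 AR-luc cells after 16 h of compound treatment under R1881 agonism.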

[6] = test system: thyroid hormone receptor (rat, GH3 cells); test: qHTS assay to identify small molecule agonists of the thyroid receptor (TR) signaling pathway (AID 743066; calls by dose curve)
[7] = qHTS assay to identify small molecule antagonists of the estrogen receptor alpha (ER-alpha) signaling pathway - cell viability counter screen (AID 743074; calls by dose curve;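 further: HEK293 cells carrying ER-alpha-UAS-bla reporter stimulated with 17beta-estradiol; nearly all actives have a fitted effect of over 45% in size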; further: potency means the concentration at half of the fitted maximal effect)
[8] = biological target: Estrogen receptor (Homo sapiens) (UniProt P03372); test: qHTS assay to identify small molecule agonists of the estrogen receptor alpha (ER-alpha) signaling pathway (AID 743075; calls by dose curve;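 further: HEK293 GripTite cells with ER-alpha and UAS-driven beta-lactamase reporter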; further: potency means the concentration at half of the fitted maximal effect)
[9] = biological target: Estrogen receptor (Homo sapiens) (UniProt P03372); test: qHTS assay to identify small molecule agonists of the estrogen receptor alpha (ER-alpha) signaling pathway using the BG1 cell line (AID 743079); further: nearly all actives have a fitted effect of over 20% in size
[10] = qHTS assay to identify small molecule antagonists of the estrogen receptor alpha (ER-alpha) signaling pathway using the BG1 cell line (AID 743080; calls by dose curve;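 further: BG1 cells stimulated with 17beta-estradiol alongside compound; nearly all actives have a fitted effect of over 25% in size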; further: potency means the concentration at half of the fitted maximal effect)
Outline: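 Luciferase inhibition measured with ONE-Glo after 30 min at RT in BG1Luc4E2 cells given test compounds and 17beta-estradiol for 21.5 h at 37 C; CellTiter-Fluor viability read in the same wells beforehand.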

[11] = qHTS assay to identify small molecule antagonists of the estrogen receptor alpha (ER-alpha) signaling pathway using the BG1 cell line - cell viability counter screen (AID 743081);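 further: compound given together with 17beta-estradiol as the ER stimulus; nearly all actives have a fitted effect of over 45% in size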; further: potency means the concentration at half of the fitted maximal effect
Aromatase (Homo sapiens) = Aromatase (Homo sapiens) (UniProt P11511); test: qHTS assay to identify aromatase inhibitors (AID 743083); further: nearly all actives have a fitted effect of over 55% in size; further: potency means the concentration at half of the fitted maximal effect
[12] = qHTS assay to identify small molecule antagonists of the thyroid receptor (TR) signaling pathway - cell viability counter screen (AID 743064); further: nearly all actives have a fitted effect of over 50% in size; further: potency means the concentration at half of the fitted maximal effect
Outline: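 Compounds were tested on GH3.TRE-Luc cells in the presence of T3 at 1 nM final. Following 23.5 h at 37 °C, cell viability was quantified by CellTiter-Fluor.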

[13] = qHTS assay to identify small molecule antagonists of the thyroid receptor (TR) signaling pathway (AID 743065); further: nearly all actives have a fitted effect of over 55% in size; further: potency means the concentration at half of the fitted maximal effect
Outline: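 GH3.TRE-Luc rat pituitary cells (two TREs driving luciferase) were dosed with compound, then stimulated with 1 nM T3 (final) for 23.5 h at 37 C. ONE-Glo luminescence was the read-out, with CellTiter-Fluor fluorescence as the cytotoxicity counter-screen.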

[14] = biological target: Estrogen receptor (Homo sapiens) (UniProt P03372); test: qHTS assay to identify small molecule antagonists of the estrogen receptor alpha (ER-alpha) signaling pathway (AID 743069; active means well fitted curve in the direction sought with a large enough effect in the signal ratio in the repeat runs, not every such curve was filed as active; inconclusive means weak or mixed curves, or effect the other way; inactive means no such curve, though single readings can be large or run the other way; the % refers to the signal ratio)
Outline: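 Reporter cells (ER-alpha-bla, HEK293 background) are conditioned overnight in stripped-serum medium (2% charcoal-stripped FBS). Compound and 17beta-estradiol exposure runs 18 hr at 37C, 5% CO2.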

[15] = biological target: Androgen receptor (Homo sapiens) (UniProt P10275); test: qHTS assay to identify small molecule agonists of the androgen receptor (AR) signaling pathway using the MDA cell line (AID 743040; further: nearly all actives have a fitted effect of over 20% in size; further: potency means the concentration at half of the fitted maximal effect)
Outline: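 Human breast carcinoma MDA-kb2 reporter cells (MMTV-luc, AR/GR elements) were treated for 16 h at 37C in 0% CO2 following a 5 h settling period. Signal was quantified by ONE-Glo luminescence.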

Sequence of Estrogen receptor (Homo sapiens) (P03372 whole entry, looked up): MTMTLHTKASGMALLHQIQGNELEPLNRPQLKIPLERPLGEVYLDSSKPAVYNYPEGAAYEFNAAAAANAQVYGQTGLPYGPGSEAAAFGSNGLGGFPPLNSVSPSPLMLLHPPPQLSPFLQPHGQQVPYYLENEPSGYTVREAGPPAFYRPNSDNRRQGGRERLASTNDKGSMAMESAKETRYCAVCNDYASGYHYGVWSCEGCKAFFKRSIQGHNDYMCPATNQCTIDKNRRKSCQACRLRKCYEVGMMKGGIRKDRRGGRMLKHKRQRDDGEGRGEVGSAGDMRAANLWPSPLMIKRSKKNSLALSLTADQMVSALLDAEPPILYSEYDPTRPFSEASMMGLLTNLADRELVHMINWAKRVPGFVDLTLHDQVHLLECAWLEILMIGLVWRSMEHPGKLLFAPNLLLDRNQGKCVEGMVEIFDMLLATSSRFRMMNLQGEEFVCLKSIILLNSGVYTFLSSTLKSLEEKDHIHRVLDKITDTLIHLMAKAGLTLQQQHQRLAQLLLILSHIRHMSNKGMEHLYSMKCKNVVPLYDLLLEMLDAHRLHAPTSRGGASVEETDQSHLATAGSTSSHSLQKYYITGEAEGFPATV
Sequence of Aromatase (Homo sapiens) (P11511 whole entry, looked up): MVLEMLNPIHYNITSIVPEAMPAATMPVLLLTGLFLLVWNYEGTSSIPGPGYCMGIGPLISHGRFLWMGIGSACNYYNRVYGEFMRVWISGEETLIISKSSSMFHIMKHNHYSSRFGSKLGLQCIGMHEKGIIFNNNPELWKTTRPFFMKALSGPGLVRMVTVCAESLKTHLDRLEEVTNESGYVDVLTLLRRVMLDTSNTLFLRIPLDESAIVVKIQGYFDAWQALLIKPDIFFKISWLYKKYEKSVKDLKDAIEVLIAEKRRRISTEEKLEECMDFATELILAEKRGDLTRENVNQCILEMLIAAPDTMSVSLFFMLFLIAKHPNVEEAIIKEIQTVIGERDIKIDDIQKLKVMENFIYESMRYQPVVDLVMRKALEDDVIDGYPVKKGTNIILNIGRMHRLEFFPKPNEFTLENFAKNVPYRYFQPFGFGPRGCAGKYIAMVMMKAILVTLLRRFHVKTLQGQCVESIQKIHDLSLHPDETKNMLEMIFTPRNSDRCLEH
Sequence of Androgen receptor (Homo sapiens) (P10275 whole entry, looked up): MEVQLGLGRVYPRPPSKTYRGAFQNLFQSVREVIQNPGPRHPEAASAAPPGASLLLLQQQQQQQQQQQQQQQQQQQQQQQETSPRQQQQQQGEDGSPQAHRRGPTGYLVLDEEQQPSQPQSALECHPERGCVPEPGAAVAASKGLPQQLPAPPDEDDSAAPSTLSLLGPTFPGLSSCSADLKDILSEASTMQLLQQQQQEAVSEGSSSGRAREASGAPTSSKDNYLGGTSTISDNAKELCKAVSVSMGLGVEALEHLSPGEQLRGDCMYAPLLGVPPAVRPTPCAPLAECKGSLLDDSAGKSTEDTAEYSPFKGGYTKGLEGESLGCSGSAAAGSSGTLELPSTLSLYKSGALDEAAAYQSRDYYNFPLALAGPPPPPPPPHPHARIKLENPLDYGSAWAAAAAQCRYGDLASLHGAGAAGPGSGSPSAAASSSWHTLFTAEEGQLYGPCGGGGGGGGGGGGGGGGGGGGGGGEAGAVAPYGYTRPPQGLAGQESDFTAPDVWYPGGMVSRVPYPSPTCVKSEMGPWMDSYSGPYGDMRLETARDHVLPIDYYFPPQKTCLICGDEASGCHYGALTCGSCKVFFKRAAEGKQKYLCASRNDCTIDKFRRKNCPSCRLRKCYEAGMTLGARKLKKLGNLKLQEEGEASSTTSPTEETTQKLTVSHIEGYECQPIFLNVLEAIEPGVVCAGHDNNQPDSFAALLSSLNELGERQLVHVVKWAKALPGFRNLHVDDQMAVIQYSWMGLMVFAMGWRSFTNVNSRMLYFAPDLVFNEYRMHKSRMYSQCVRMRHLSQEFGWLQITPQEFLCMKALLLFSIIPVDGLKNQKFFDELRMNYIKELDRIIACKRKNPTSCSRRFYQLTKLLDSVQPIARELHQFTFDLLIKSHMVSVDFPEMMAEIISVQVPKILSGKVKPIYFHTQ

CCCN(CC)CC1COC2(CCC(C(C)(C)C)CC2)O1 (stereo not given)
Potency [1]: 5.45 µM (active) | Potency [2]: 0.686 µM (active) | Potency [3]: 1.22 µM (active) | Potency [4]: inactive | Potency [5]: inactive | outcome [6]: inactive | Potency [7]: inactive | Potency [8]: inactive | Potency [9]: inactive | Potency [10]: inactive | Potency [11]: inactive | Potency (Aromatase (Homo sapiens)): inactive

COC12CC[C@@]3(C[C@@H]1C(C)(O)C(C)(C)C)[C@H]1Cc4ccc(O)c5c4[C@@]3(CCN1CC1CC1)[C@H]2O5 (stereo not given in full)
Potency [1]: 54.1 µM (active) | Potency [2]: 60.7 µM (active) | Potency [3]: 48.2 µM (active) | Potency [4]: 54.6 µM (active) | Potency [5]: 60.7 µM (active) | Potency [12]: 21.5 µM (active) | Potency [13]: 24.2 µM (active) | Potency [8]: inactive | Potency [11]: inactive | Potency (Aromatase (Homo sapiens)): 19.2 µM (active)

O=c1ssc(Cl)c1Cl
Potency [1]: 3.44 µM (active) | Potency [2]: 2.17 µM (active) | Potency [3]: 3.44 µM (active) | Potency [4]: 43.6 µM (active) | Potency [5]: inactive | Potency [12]: 48.6 µM (active) | Potency [13]: 27.3 µM (active) | outcome [6]: inactive | Potency [14]: inactive | Potency [7]: inactive | Potency [9]: inactive | Potency [10]: inactive | Potency (Aromatase (Homo sapiens)): 15.4 µM (active)

O=C(Nc1ccc2[nH]ccc2c1)c1cc2cc(F)ccc2n1Cc1cccc(F)c1
Potency [1]: 19.3 µM (active) | Potency [2]: 27.3 µM (active) | Potency [3]: 17.2 µM (active) | Potency [4]: 49 µM (active) | Potency [12]: 10.9 µM (active) | Potency [13]: 13.7 µM (active) | Potency [7]: inactive | Potency [11]: inactive

O=S(=O)(c1ccc(Cl)cc1)c1ccc(Cl)cc1
Potency [1]: 24.6 µM (active) | Potency [2]: 44.8 µM (active) | Potency [3]: 52.8 µM (active) | Potency [5]: inactive | Potency [13]: inactive | outcome [6]: inactive | Potency [8]: inactive | Potency [10]: 24.6 µM (active) | Potency [11]: inactive

O=c1[nH]c2ccccc2n1C1CCN(CCCC(c2ccc(F)cc2)c2ccc(F)cc2)CC1
Potency [1]: 5.31 µM (active) and 6.11 µM (active) | Potency [2]: 10.6 µM (active) and 21.7 µM (active) | Potency [3]: 8.41 µM (active) and 9.69 µM (active) | Potency [4]: inactive and 17.4 µM (active) | Potency [5]: inactive | Potency [7]: 26.8 µM (active) and 54.9 µM (active) | Potency [8]: inactive | Potency [11]: 54.5 µM (active) | Potency (Aromatase (Homo sapiens)): inactive and 30.6 µM (active)

CSCCCN=C=S
Potency [1]: 48.6 µM (active) | Potency [2]: 27.3 µM (active) | Potency [3]: 43.3 µM (active) | Potency [4]: inactive | Potency [5]: inactive | Potency [12]: inactive | outcome [6]: inactive | Potency [7]: inactive | Potency [11]: inactive

COc1ccc(N)cc1N
Potency [1]: 11.7 µM (active) | Potency [2]: 3.98 µM (active) and 5.87 µM (active) | Potency [3]: 9.99 µM (active) and 7.38 µM (active) | Potency [4]: 16 µM (active) and 18.7 µM (active) | Potency [5]: inactive | Potency [12]: 37 µM (active) | outcome [6]: inactive | Potency [11]: inactive | Potency (Aromatase (Homo sapiens)): 12.6 µM (active) and 33 µM (active)

O=C(O)C1C2CCC(O2)C1C(=O)O (stereo not given)
Potency [1]: inactive | Potency [2]: inactive | Potency [3]: inactive | Potency [4]: inactive | Potency [5]: inactive | Potency [12]: inactive | outcome [6]: inactive | Potency [7]: inactive | Potency [11]: inactive

CC1(C)CC/C(=C/c2ccc(Cl)cc2)C1(O)Cn1cncn1 (stereo not given)
Potency [1]: 21.6 µM (active) | Potency [2]: 60.8 µM (active) | Potency [3]: 55.2 µM (active) | Potency [15]: 9.63 µM (active) | Potency [13]: 54.2 µM (active) | outcome [6]: inactive | Potency [14]: inactive | Potency [7]: inactive | Potency [8]: inactive | Potency [9]: inactive | Potency [10]: inactive | Potency (Aromatase (Homo sapiens)): inactive

CCCCN(CCCC)C(=S)[S-].CCCCN(CCCC)C(=S)[S-].[Zn+2]
Potency [1]: inactive | Potency [2]: inactive | Potency [3]: inactive | Potency [4]: inactive | Potency [5]: inactive | Potency [12]: 18.8 µM (active) and 7.69 µM (active) | Potency [13]: 13.3 µM (active) and 9.68 µM (active) | Potency [7]: 19 µM (active) and 12.3 µM (active) | Potency [8]: 30.1 µM [inconclusive] (active) | Potency [11]: 21.1 µM (active) and 38.5 µM (active) | Potency (Aromatase (Homo sapiens)): inactive

CCOP(=O)(NC(C)C)Oc1ccc(SC)c(C)c1 (stereo not given)
Potency [1]: 7.7 µM (active) | Potency [2]: 18.8 µM (active) | Potency [3]: 40.1 µM (active) | Potency [15]: inactive | Potency [5]: inactive | Potency [12]: 61.1 µM (active)

Clc1ccc(COC(Cn2ccnc2)c2ccc(Cl)cc2Cl)cc1 (stereo not given)
Potency [1]: 7.5 µM (active) and 20.2 µM (active) and 15.3 µM (active) | Potency [2]: 16.8 µM (active) and 12.8 µM (active) and 9.65 µM (active) | Potency [3]: 10.6 µM (active) and 16.1 µM (active) and 10.8 µM (active) | Potency [4]: 40.7 µM (active) and 38.7 µM (active) | Potency [12]: 13.3 µM (active) and 27.2 µM (active) | outcome [6]: inactive | Potency [7]: 45.7 µM (active) and 34.5 µM (active) | Potency [10]: 23.7 µM (active) and 60.9 µM (active) | Potency [11]: inactive | Potency (Aromatase (Homo sapiens)): 531 nM (active) and 255 nM (active) and 68.3 nM (active)

CCN
Potency [1]: inactive | Potency [2]: inactive | Potency [3]: inactive | Potency [4]: inactive | Potency [5]: inactive | Potency [12]: inactive | outcome [6]: inactive | Potency [7]: inactive | Potency [10]: inactive | Potency [11]: inactive | Potency (Aromatase (Homo sapiens)): inactive

Oc1ccc(C2(c3ccc(O)cc3)c3ccccc3-c3ccccc32)cc1
Potency [1]: 68.6 µM (active) | Potency [2]: 43.3 µM (active) | Potency [3]: 54.5 µM (active) | Potency [4]: 54.9 µM (active) | Potency [12]: 27.3 µM (active) | Potency [13]: 15.4 µM (active) | outcome [6]: inactive

Nc1ccccc1C(=O)OC/C=C/c1ccccc1
Potency [5]: inactive | outcome [6]: inactive | Potency [7]: inactive | Potency [8]: inactive | Potency [11]: inactive | Potency (Aromatase (Homo sapiens)): inactive

CC(C)(C)C(O)/C(=C\c1ccc(Cl)cc1Cl)n1cncn1 (stereo not given)
Potency [1]: 18.6 µM (active) | Potency [2]: 18.6 µM (active) | Potency [5]: inactive | Potency [12]: 83 µM (active) | Potency [13]: 74 µM (active) | Potency [7]: inactive | Potency [8]: inactive | Potency [10]: 74 µM (active) | Potency [11]: inactive | Potency (Aromatase (Homo sapiens)): 58.7 µM (active)

C[C@]12CC[C@@H]3c4ccc(OC(=O)N(CCCl)CCCl)cc4CC[C@H]3[C@@H]1CC[C@@H]2O
Potency [1]: inactive | Potency [4]: inactive | Potency [5]: inactive | Potency [12]: inactive | Potency [13]: inactive | outcome [6]: inactive | Potency [7]: inactive | Potency [11]: inactive | Potency (Aromatase (Homo sapiens)): inactive
